# Measurements reported in PubChem BioAssay (EPA / NIEHS).
# Records with an inconclusive call do not appear. Where a structure was tested more than once in an assay, its records may differ in their call. The source made the active and inactive calls. Rule for the calls: active = hit-call score of the fitted dose curve at least 0.9, where 1 is the maximum; inconclusive = response in the unintended direction; inactive = score below 0.9.
# Key:
# [1] = molecular target: Luciferin 4-monooxygenase (Photinus pyralis) (UniProt P08659); assay: CCTE_Simmons_QuantiLum_inhib_2: CCTE's Firefly Luciferase Inhibition Assay, Simmons Lab (AID 2283767);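 for AC50: potency for inhibitors that lower luciferase luminescence relative to DMSO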
# Summary of the method: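 Counter-screen for nonspecific enzyme inhibition: purified firefly luciferase incubated 30 min at 37C with chemicals up to 87.5 uM final, then luminescence measured after luciferin/dATP injection; activity fitted against DMSO baseline.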
# [2] = ACEA_AR_antagonist_AUC_viability: ACEA Biosciences xCELLigence Real-Time Cell Analysis on Androgen Receptor Antagonism for Viability (AID 2283776);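 note: 22Rv1 human prostate cancer cells growing on impedance electrode plates; area under impedance growth curve at 80 h after dosing as viability; hits lower the growth signal relative to DMSO meaning cytotoxicity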
# Summary of the method: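 Real-time electrical impedance tracks 22Rv1 proliferation after continuous compound exposure (top 100 uM final, 1:4 steps, 8 concentrations). The 80 h area-under-curve serves as the cytotoxicity readout relative to DMSO.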
# [3] = ACEA_ER_AUC_viability: ACEA Biosciences xCELLigence Real-Time Cell Analysis on Estrogen Receptor Agonism for Viability (AID 2283782);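 note: hit means loss of impedance signal meaning reduced cell growth or viability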
# Summary of the method: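 T-47D; phenol red-free RPMI1640 + 10% CS-FBS; 8 conc., 1:4 serial, max 100 uM final, ≤0.5% DMSO; n = 2; continuous exposure; impedance monitored to 80 h post-dose; AUC vs DMSO.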
# [4] = STM_H9_NormalizedViability: Cytotoxicity Assessment at 120 hours in the Stemina devTOX quickPredict H9 human embryonic stem cell (hESC)-based Assay (AID 2283784)
# Summary of the method: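 Chemicals are tested blinded on H9 human embryonic stem cells in the pluripotent state, with medium exchanged daily. After background correction, fluorescence from CellTiter-Fluor is scaled against 0.1% DMSO wells, and decreases are scored.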
# [5] = ACEA_AR_agonist_AUC_viability: ACEA Biosciences xCELLigence Real-Time Cell Analysis on Androgen Receptor Agonism for Viability (AID 2283775);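 for AC50: viability read 80 hours after compound addition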
# Summary of the method: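 Read-out is area under the impedance curve at 80 h post-dose in 22Rv1 cells, with DMSO as baseline and signal loss taken as reduced viability. Compounds ran in duplicate from 100 uM final.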
# [6] = molecular target: AR (gene 367) (UniProt P10275); assay: ACEA_AR_agonist_80hr: ACEA Biosciences xCELLigence Real-Time Cell Analysis on Androgen Receptor Agonism for Proliferation (AID 2283783);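 note: hits increase impedance growth signal above DMSO baseline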
# Summary of the method: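 Androgen-driven proliferation in 22Rv1 cells is tracked as electrical impedance, taken 80 h after continuous exposure to compound (eight concentrations, 1:4 steps, maximum 100 uM final). Activity is fitted in the positive direction with DMSO as baseline.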
# [7] = molecular target: AR (gene 367) (UniProt P10275); assay: ACEA_AR_antagonist_80hr: ACEA Biosciences xCELLigence Real-Time Cell Analysis on Androgen Receptor Antagonism for Proliferation (AID 2283787);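 note: 22Rv1 human prostate cancer cells with growth followed by electrical impedance; hits lower the impedance growth signal relative to DMSO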
# Summary of the method: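 Growth-kinetic antagonist readout in 22Rv1 cells, taken 80 h after continuous compound exposure. Activity fitted as signal loss relative to DMSO negative control.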
# AR (gene 367), sequence (P10275 whole entry, looked up): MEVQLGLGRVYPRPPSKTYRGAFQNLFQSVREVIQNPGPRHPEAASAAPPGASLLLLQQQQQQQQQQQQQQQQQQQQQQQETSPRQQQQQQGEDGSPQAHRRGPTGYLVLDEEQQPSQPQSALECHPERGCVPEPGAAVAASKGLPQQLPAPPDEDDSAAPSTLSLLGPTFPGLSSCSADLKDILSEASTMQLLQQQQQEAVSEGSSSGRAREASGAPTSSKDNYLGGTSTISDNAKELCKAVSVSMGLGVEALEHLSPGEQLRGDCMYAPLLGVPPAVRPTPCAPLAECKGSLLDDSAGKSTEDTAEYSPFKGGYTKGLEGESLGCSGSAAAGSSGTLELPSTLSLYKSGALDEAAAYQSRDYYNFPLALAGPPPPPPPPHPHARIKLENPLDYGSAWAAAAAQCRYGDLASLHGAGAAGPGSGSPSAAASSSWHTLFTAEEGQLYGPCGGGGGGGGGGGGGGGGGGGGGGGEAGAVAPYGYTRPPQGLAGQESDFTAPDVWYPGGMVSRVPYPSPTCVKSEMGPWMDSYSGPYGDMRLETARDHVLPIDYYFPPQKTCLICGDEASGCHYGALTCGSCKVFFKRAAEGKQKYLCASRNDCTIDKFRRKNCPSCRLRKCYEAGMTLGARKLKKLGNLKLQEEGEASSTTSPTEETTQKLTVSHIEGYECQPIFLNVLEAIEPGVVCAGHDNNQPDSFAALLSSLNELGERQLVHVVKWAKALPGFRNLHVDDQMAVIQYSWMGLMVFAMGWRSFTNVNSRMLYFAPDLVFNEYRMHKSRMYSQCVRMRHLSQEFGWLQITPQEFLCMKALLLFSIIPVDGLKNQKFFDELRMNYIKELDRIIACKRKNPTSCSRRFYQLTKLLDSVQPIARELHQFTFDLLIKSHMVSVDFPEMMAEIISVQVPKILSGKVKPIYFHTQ
# Luciferin 4-monooxygenase (Photinus pyralis), sequence (P08659 whole entry, looked up): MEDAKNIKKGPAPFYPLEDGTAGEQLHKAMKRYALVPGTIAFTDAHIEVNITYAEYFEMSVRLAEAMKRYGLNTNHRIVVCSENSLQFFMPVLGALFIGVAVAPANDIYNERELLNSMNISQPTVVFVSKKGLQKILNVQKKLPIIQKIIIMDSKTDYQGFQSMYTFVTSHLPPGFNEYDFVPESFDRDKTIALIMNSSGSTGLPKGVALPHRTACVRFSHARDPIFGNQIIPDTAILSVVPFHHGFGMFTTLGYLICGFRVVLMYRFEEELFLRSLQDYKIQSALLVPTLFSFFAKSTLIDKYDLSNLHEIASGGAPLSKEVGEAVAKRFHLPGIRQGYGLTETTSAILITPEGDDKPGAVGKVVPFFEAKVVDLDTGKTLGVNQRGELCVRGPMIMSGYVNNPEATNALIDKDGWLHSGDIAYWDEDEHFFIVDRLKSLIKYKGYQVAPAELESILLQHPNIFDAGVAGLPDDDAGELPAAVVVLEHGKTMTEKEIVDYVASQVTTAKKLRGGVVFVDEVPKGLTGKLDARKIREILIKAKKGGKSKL
compound,measurement,setting,value
CCOC(=O)c1ccc(C2CCC(NC[C@H](O)COc3ccc(O)c(NS(C)(=O)=O)c3)CC2)cc1 (some centres undefined),outcome,[1],inactive
same,AC50,[2],24.4 µM (active)
same,AC50,[3],5.31 µM (active)
same,outcome,[4],inactive
O=C(O)c1cccc(N(Cc2cccnc2)c2ccc(OC(F)F)c(OC(F)F)c2)c1,outcome,[1],inactive
same,AC50,[5],88.2 µM (active)
same,AC50,[2],76.9 µM (active)
same,AC50,[6],10.5 µM (active)
same,AC50,[7],77.6 µM (active)
CCCCCCc1ccc(O)cc1O,outcome,[1],inactive
same,AC50,[5],16.1 µM (active)
same,AC50,[2],13.7 µM (active)
same,AC50,[3],80.1 µM (active)
same,AC50,[7],11 µM (active)
CC[C@H](C)C(=O)O[C@H]1C[C@@H](C)C=C2C=C[C@H](C)[C@H](CC[C@@H]3C[C@@H](O)CC(=O)O3)[C@H]21,AC50,[1],77.6 µM (active)
same,outcome,[1],inactive
same,outcome,[5],inactive
same,AC50,[2],50 µM (active)
same,AC50,[3],28.2 µM (active)
same,outcome,[4],inactive
Cn1cnc([N+](=O)[O-])c1Sc1ncnc2nc[nH]c12,outcome,[1],inactive
same,AC50,[5],1.15 µM (active)
same,AC50,[2],1.52 µM (active)
same,AC50,[3],1.42 µM (active)
same,AC50,[4],4.02 µM (active)
Nc1ccc(Nc2ccccc2)cc1,outcome,[1],inactive
same,AC50,[5],93 µM (active)
same,AC50,[2],87.5 µM (active)
same,AC50,[4],6.7 µM (active)
CCNc1ccccc1,outcome,[1],inactive
same,outcome,[5],inactive
same,outcome,[2],inactive
same,outcome,[3],inactive
O=C(OC[C@H]1O[C@@H](OC(=O)c2cc(O)c(O)c(OC(=O)c3cc(O)c(O)c(O)c3)c2)[C@H](OC(=O)c2cc(O)c(O)c(OC(=O)c3cc(O)c(O)c(O)c3)c2)[C@@H](OC(=O)c2cc(O)c(O)c(OC(=O)c3cc(O)c(O)c(O)c3)c2)[C@@H]1OC(=O)c1cc(O)c(O)c(OC(=O)c2cc(O)c(O)c(O)c2)c1)c1cc(O)c(O)c(OC(=O)c2cc(O)c(O)c(O)c2)c1,AC50,[1],21.6 µM (active)
same,AC50,[5],26.3 µM (active)
same,outcome,[3],inactive
CN(C)c1ccc(Cc2ccc(N(C)C)cc2)cc1,outcome,[1],inactive
same,AC50,[5],56.8 µM (active)
same,AC50,[2],50 µM (active)
Nc1nc2ncc(CNc3ccc(C(=O)N[C@@H](CCC(=O)O)C(=O)O)cc3)nc2c(=O)[nH]1,outcome,[1],inactive
same,outcome,[5],inactive
same,outcome,[2],inactive
same,outcome,[4],inactive
same,outcome,[7],inactive
CCOc1cccc(-n2cc(C(=O)N3CCN(c4cc(C(=O)O)c5ccccc5c4)CC3)nc2-c2ccc(C)cc2)c1,outcome,[1],inactive
same,AC50,[5],7.41 µM (active)
same,AC50,[2],11.5 µM (active)
same,outcome,[3],inactive
same,AC50,[7],12.5 µM (active)
CCCN(C1CCN(C(=O)C2CCNCC2)CC1)[C@@H]1CCc2ccc(OC)cc2C1,outcome,[1],inactive
same,AC50,[5],75 µM (active)
same,AC50,[2],50 µM (active)
same,outcome,[6],inactive
same,AC50,[7],63.9 µM (active)
